Assay results reported in PubChem BioAssay (NCATS).
Records with an inconclusive call do not appear. Values without a mark were called inactive. The source made the active and inactive calls. Calls follow the shape of the full dose curve.

Target: Nucleoprotein (Lymphocytic choriomeningitis virus (strain Armstrong)) (UniProt P09992)
Test: qHTS for Inhibitors of the Functional Ribonucleoprotein Complex (vRNP) of Lymphocytic Choriomeningitis Arenaviruses (LCMV): LCMV Primary Screen - GLuc reporter signal (AID 1347086); also: nearly all actives have a fitted effect of over 70% in size
Details: LCMV minigenome vRNP cell assay, Gaussia luciferase reporter; series mostly up to 57.5 µM; activity change, negative = inhibition: at the top concentration
% is scaled to controls: 0 for no effect and ±100 for the full control effect.

Sequence of Nucleoprotein (Lymphocytic choriomeningitis virus (strain Armstrong)) (P09992 whole entry, looked up): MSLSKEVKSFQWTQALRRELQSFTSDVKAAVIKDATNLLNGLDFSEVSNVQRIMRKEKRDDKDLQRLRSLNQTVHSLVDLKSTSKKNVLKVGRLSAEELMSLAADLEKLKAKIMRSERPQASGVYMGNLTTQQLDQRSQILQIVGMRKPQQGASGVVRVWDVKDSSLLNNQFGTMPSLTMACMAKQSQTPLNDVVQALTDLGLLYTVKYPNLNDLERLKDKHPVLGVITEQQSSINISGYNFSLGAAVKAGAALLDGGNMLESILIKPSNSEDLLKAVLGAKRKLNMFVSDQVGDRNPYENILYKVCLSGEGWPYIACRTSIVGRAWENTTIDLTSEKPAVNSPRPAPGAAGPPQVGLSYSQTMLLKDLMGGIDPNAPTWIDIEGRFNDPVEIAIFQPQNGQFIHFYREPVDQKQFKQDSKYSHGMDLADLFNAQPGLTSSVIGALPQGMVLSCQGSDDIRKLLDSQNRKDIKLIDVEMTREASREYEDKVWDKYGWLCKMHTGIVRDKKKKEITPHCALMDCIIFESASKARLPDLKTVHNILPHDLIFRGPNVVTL

Compound | activity change, negative = inhibition | Potency
CCCOc1ccc2nc(NC(=O)OC)[nH]c2c1 | -31.9% | –
CCOC(=O)c1ccc(C#Cc2ccc3c(c2)C(C)(C)CCS3)nc1 | -33.8% | –
COc1ccc(OC(=O)N(CC(=O)O)Cc2ccc(OCCc3nc(-c4ccccc4)oc3C)cc2)cc1 | -5.64% | –
CCOC(=O)OC(C)OC1=C(C(=O)Nc2ccccn2)N(C)S(=O)(=O)c2ccccc21 (stereo not drawn) | -27.2% | –
O=c1[nH]c2ccccc2n1CCCN1CCN(C(c2ccccc2)c2ccccc2)CC1 | -33% | –
O=C(O)c1cccc(-c2noc(-c3ccccc3F)n2)c1 | 9.8% | –
COc1cc(N)c(Cl)cc1C(=O)NC1CCN(CCCOc2ccc(F)cc2)CC1OC (stereo not drawn) | -31.2% | –
O=C1OC2(c3ccccc31)c1cc(I)c(O)c(I)c1Oc1c2cc(I)c(O)c1I | -10.7% | –
CCCCOc1ccc(CC(=O)NO)cc1 | -1.87% | –
N[C@@H](Cc1cc(I)c(O)c(I)c1)C(=O)O | 14.7% | –
CN1CCC(Nc2ncc3ncnc(Nc4ccc(F)c(Cl)c4)c3n2)CC1 | 8.44% | –
COc1ccc(CCN2CCC(Nc3nc4ccccc4n3Cc3ccc(F)cc3)CC2)cc1 | -20.4% | –
O=Cc1ccc(O)c(O)c1O | -2.6% | –
O=c1[nH]c(=O)n([C@H]2C[C@H](O)[C@@H](CO)O2)cc1C(F)(F)F | -9.73% | –
COC(=O)C1=C(C)NC(C)=C(C(=O)OCCCN2CCC(c3ccccc3)(c3ccccc3)CC2)C1c1cccc([N+](=O)[O-])c1 (stereo not drawn) | -30.3% | –
CN(C)CCN(Cc1ccc(Cl)cc1)c1ccccn1 | 1.57% | –
CN(C)CCCOc1nn(Cc2ccccc2)c2ccccc12 | -34.5% | –

Compound | activity change, negative = inhibition | Potency
COc1cc(N)c(Cl)cc1C(=O)NC1CCN(Cc2ccccc2)CC1 | -0.608% | –
CN(C)CC/C=C1\c2ccccc2Sc2ccc(Cl)cc21 | -40.9% | –
c1ccc(CC2=NCCN2)cc1 | -12.4% | –
CC(=O)N(CC(=O)N(C)C)c1ccccc1 | -3.87% | –
CCOC(=O)Nc1ccc(NCc2ccc(F)cc2)nc1N | – | inactive
CC1(C)O[C@@H]2C[C@H]3[C@@H]4CCC5=CC(=O)CC[C@]5(C)[C@@]4(F)[C@@H](O)C[C@]3(C)[C@]2(C(=O)CCl)O1 | 0.418% | –
C=C[C@@]1(C)CC(=O)[C@]2(O)[C@@]3(C)[C@@H](O)CCC(C)(C)[C@@H]3[C@H](O)[C@H](OC(C)=O)[C@@]2(C)O1 | 3.08% | –
O=C(NOCC1CC1)c1ccc(F)c(F)c1Nc1ccc(I)cc1Cl | 25.6% | –
O=S(=O)(O)NC1CCCCC1 | 0.465% | –
C[C@@H]1CN(CCCn2c3ccccc3c3ccccc32)C[C@H](C)N1 | 1.18% | –
CN1CCC(=C2c3ccccc3CC(=O)c3sccc32)CC1 | – | inactive
CC(CNC1CCCCC1)OC(=O)c1ccccc1 (stereo not drawn) | -17.4% | –
CN1CCC(=C2c3ccccc3CCc3cccnc32)CC1 | -37.6% | –
CCO[C@@H]1O[C@H](C(COCc2ccccc2)OCc2ccccc2)[C@H](OCc2ccccc2)[C@H]1O (stereo partly drawn) | -1.92% | –
O=C(CS)Nc1ccccc1 | -32.3% | –
CCOC(=O)[C@H](CCc1ccccc1)N[C@@H](C)C(=O)N(CC(=O)O)C1Cc2ccccc2C1 | -19% | –
